Measured values reported in the supplement of paper PMC6992640.

system: UCD52 (cells of a triple-negative basal-like breast cancer xenograft); experiment: cell viability of combination (% of vehicle); higher = less cytotoxic; conditions: 1 µM; 72 h; partner dose: 10 nM
Procedure: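 PDX cells were treated for 72 h with each drug at 1 µM plus carfilzomib (10 nM; 100 nM for WHIM2). Luciferase viability is expressed as percent of vehicle.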

| SMILES | cell viability of combination |
| --- | --- |
| CNC(=O)c1cc(Oc2ccc(NC(=O)Nc3ccc(Cl)c(C(F)(F)F)c3)c(F)c2)ccn1 [Regorafenib] + CC(C)C[C@H](NC(=O)[C@H](CCc1ccccc1)NC(=O)CN1CCOCC1)C(=O)N[C@@H](Cc1ccccc1)C(=O)N[C@@H](CC(C)C)C(=O)[C@@]1(C)CO1 [Carfilzomib] | 58.6 |
| O=C1C=CC=CC1=C1NC(=C2C=CC=CC2=O)N(c2ccc(C(=O)O)cc2)N1 [Deferasirox] + CC(C)C[C@H](NC(=O)[C@H](CCc1ccccc1)NC(=O)CN1CCOCC1)C(=O)N[C@@H](Cc1ccccc1)C(=O)N[C@@H](CC(C)C)C(=O)[C@@]1(C)CO1 [Carfilzomib] | 61.2 |
| Cc1cn(-c2cc(NC(=O)c3ccc(C)c(Nc4nccc(-c5cccnc5)n4)c3)cc(C(F)(F)F)c2)cn1 [Nilotinib(AMN-107)] + CC(C)C[C@H](NC(=O)[C@H](CCc1ccccc1)NC(=O)CN1CCOCC1)C(=O)N[C@@H](Cc1ccccc1)C(=O)N[C@@H](CC(C)C)C(=O)[C@@]1(C)CO1 [Carfilzomib] | 45.7 |
| O=C(O)CO.[NH2-].[NH2-].[Pt+2] [Nedaplatin] + CC(C)C[C@H](NC(=O)[C@H](CCc1ccccc1)NC(=O)CN1CCOCC1)C(=O)N[C@@H](Cc1ccccc1)C(=O)N[C@@H](CC(C)C)C(=O)[C@@]1(C)CO1 [Carfilzomib] | 68.8 |
| CCN1CCN(Cc2ccc(Nc3ncc(F)c(-c4cc(F)c5nc(C)n(C(C)C)c5c4)n3)nc2)CC1.CS(=O)(=O)O + CC(C)C[C@H](NC(=O)[C@H](CCc1ccccc1)NC(=O)CN1CCOCC1)C(=O)N[C@@H](Cc1ccccc1)C(=O)N[C@@H](CC(C)C)C(=O)[C@@]1(C)CO1 [Carfilzomib] | 64.9 |
